Measured values: PubChem BioAssay
Activity calls are given as the source filed them.

Tests used:
[1] = optical density shifts of acrAB sulA E. coli – strain DRC41, OD650, 48 h, E. coli filamentation inducer project, primary screen (AID 1152); conditions: higher = more signal, called active from +8 up or from −8 down;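 note: E. coli MC1000 strain DRC41 lacking acrAB efflux pump and sulA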
[2] = probe aLefty1 binding on compound microarray – biochemical, small-molecule microarray, 635/667 nm fluorescence, primary screen (AID 1153); conditions: higher = more signal;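 note: score merges spot fluorescence with signal-to-noise ratio from the scanned slide images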
[3] = plasmodial surface anion channel blockers, osmotic lysis – cell-based, P. falciparum Indochina, OD700, 1 h, primary screen (AID 1154); conditions: P. falciparum Indochina infected RBC osmotic lysis, higher = more signal, called active from +8 up or from −8 down
[4] = plasmodial surface anion channel blockers, osmotic lysis – cell-based, P. falciparum Indochina, OD700, 2 h, primary screen (AID 1155);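 note: lysis reports solute entry through the parasite surface anion channel PSAC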; conditions: P. falciparum Indochina infected erythrocytes, higher = more signal, called active from +8 up or from −8 down
[5] = changes in parasitized red cell lysis, either direction – P. falciparum Indochina, OD700, 3 h, PSAC antagonist project, primary screen (AID 1156); conditions: P. falciparum-infected erythrocytes, osmotic lysis, higher = more signal, called active from +8 up or from −8 down
[6] = plasmodial surface anion channel blockers, osmotic lysis – cell-based, P. falciparum Indochina, OD700, 18 h, primary screen (AID 1157); conditions: P. falciparum Indochina infected erythrocytes, osmotic lysis OD700, 18 h; higher = more signal, called active from +8 up or from −8 down
[7] = S6 kinase pathway phospho-S6 level changes – cell-based, A549, cytoblot, luminescence, serum-stimulated, primary screen (AID 1158); conditions: 5 h, higher = more signal;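 note: serum-stimulated A549 lung adenocarcinoma cells; signal is phosphorylated S6 detected by cytoblot immunostaining with HRP secondary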
[8] = biological target: NADPH oxidase 2 (Homo sapiens) (UniProt P04839); test: compounds shifting NOX2 Amplex Red fluorescence – cell-based, HEK293-NOX2, PMA-stimulated, NOX inhibitor project, primary screen (AID 1159); conditions: 45 min, higher = more signal, called active from +8 up or from −8 down; note: test concentration not given here
[9] = biological target: NADPH oxidase 4 (Homo sapiens) (UniProt Q9NPH5); test: compounds shifting NOX4 Amplex Red fluorescence – cell-based, HEK293-NOX4, tetracycline-induced, NOX inhibitor project, primary screen (AID 1160); conditions: HEK293-NOX4, Amplex Red H2O2 fluorescence, 45 min; higher = more signal, called active from +8 up or from −8 down
[10] = biological target: NADPH oxidase 5 (Homo sapiens) (UniProt Q96PH1); test: compounds shifting NOX5 Amplex Red fluorescence – cell-based, HEK293-NOX5, NOX inhibitor project, primary screen (AID 1161); conditions: HEK293-NOX5, ionomycin, 45 min, higher = more signal
[11] = compound effects on lung adenocarcinoma cell viability – A549, calcein-AM fluorescence, 48 h, basal, profiling panel (AID 1162); conditions: higher = more signal; note: test concentration not given here
[12] = compound effects on differentiated 3T3-L1 adipocyte viability – cell-based, 3T3-L1 adipocytes, calcein-AM fluorescence, 48 h, basal, profiling panel (AID 1163); conditions: 3T3-L1 adipocytes viability, higher = more signal; note: test concentration not given here
[13] = compound effects on hepatocellular carcinoma cell viability – HepG2, calcein-AM fluorescence, 48 h, basal, profiling panel (AID 1164); conditions: higher = more signal; note: test concentration not given here
[14] = compound effects on multiple myeloma cell viability – MM1S, calcein-AM fluorescence, 48 h, basal, profiling panel (AID 1165); conditions: higher = more signal; note: test concentration not given here
[15] = calcein-AM signal in unstimulated myeloma cells – cell-based, calcein-AM fluorescence, 48 h, PK04 Diversity Set, profiling panel (AID 1166); conditions: RPMI8226 myeloma viability, higher = more signal;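 note: cells grown under basal conditions without added stimulus; test concentration not given here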
[16] = JC-1 mitochondrial signal, unstimulated HepG2 cells – cell-based, JC-1 fluorescence, 24 h, 100 nL compound, profiling panel (AID 1167); conditions: HepG2 mitochondrial potential, higher = more signal; note: test concentration not given here
[17] = JC-1 mitochondrial signal, unstimulated adipocytes – cell-based, JC-1 fluorescence, 3T3-L1 adipocytes, 24 h, 100 nL compound, profiling panel (AID 1168); conditions: JC-1 mitochondrial fluorescence, higher = more signal, called active from +8 up or from −8 down; note: test concentration not given here
[18] = JC-1 mitochondrial signal, unstimulated myeloma cells – cell-based, JC-1 fluorescence, RPMI8226, 24 h, 100 nL compound, profiling panel (AID 1169); conditions: JC-1 mitochondrial potential fluorescence, higher = more signal; note: test concentration not given here
[19] = JC-1 mitochondrial signal, unstimulated MM1S myeloma – cell-based, JC-1 fluorescence, 24 h, 100 nL compound, profiling panel (AID 1170); conditions: MM1S mitochondrial potential, higher = more signal; note: test concentration not given here
[20] = resazurin metabolic signal in A549 cells – cell-based, resazurin fluorescence, 24 h, PK04 Diversity Set, profiling panel (AID 1171); conditions: A549 viability, higher = more signal, called active from +8 up or from −8 down; note: test concentration not given here

Sequence of NADPH oxidase 5 (Homo sapiens) (Q96PH1 whole entry, looked up): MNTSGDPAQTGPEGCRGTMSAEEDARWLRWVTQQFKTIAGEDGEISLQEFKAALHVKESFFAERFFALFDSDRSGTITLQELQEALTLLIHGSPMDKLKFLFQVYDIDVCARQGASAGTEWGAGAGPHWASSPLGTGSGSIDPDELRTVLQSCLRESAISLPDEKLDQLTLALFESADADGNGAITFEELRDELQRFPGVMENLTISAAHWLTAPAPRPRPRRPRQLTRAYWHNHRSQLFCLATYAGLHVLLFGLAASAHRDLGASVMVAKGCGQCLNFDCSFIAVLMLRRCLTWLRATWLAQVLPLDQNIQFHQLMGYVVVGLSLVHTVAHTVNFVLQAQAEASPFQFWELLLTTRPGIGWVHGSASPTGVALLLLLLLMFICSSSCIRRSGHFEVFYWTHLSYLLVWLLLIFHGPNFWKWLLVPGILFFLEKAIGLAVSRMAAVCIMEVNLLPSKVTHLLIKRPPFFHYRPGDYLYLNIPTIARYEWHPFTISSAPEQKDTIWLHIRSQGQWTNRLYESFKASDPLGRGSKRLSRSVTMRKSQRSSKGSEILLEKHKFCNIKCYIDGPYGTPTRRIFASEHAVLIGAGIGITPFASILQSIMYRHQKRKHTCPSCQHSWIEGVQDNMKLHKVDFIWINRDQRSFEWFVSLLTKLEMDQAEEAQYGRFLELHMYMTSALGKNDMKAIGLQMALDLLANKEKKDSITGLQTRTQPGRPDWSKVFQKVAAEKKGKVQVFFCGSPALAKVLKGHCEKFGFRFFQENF
Sequence of NADPH oxidase 4 (Homo sapiens) (Q9NPH5 whole entry, looked up): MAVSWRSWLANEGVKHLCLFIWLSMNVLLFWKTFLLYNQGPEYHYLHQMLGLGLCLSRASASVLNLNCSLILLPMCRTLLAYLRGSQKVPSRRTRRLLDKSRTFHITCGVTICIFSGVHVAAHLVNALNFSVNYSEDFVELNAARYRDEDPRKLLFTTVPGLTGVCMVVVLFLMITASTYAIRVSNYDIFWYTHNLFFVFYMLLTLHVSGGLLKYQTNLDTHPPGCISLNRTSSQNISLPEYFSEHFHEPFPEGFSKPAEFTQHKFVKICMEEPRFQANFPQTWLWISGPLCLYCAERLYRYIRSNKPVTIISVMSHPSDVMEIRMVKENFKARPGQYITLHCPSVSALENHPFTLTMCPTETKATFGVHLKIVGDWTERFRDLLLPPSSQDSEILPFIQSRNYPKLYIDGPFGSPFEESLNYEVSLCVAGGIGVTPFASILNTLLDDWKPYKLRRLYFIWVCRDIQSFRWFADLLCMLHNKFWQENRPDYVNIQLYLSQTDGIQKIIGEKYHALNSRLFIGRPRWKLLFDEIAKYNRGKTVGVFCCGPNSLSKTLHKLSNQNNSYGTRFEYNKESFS
Sequence of NADPH oxidase 2 (Homo sapiens) (P04839 whole entry, looked up): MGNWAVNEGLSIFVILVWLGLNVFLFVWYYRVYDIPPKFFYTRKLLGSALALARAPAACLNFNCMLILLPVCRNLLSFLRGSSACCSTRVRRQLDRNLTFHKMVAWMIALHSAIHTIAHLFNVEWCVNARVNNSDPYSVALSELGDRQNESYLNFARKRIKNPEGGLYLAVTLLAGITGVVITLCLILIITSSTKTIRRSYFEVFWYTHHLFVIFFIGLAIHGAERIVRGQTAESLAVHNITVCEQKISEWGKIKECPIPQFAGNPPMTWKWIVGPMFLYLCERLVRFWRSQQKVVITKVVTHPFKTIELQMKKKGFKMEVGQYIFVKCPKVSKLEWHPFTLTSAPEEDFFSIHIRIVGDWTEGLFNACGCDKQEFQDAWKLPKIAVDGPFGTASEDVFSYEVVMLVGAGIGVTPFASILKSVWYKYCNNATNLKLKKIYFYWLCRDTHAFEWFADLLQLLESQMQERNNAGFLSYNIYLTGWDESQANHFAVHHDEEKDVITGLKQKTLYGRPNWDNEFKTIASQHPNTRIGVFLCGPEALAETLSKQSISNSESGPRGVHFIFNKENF

SMILES | z-score [1] | composite z-score [2] | z-score [3] | z-score [4] | z-score [5] | z-score [6] | z-score [7] | z-score [8] | z-score [9] | z-score [10] | z-score [11] | z-score [12] | z-score [13] | z-score [14] | z-score [15] | z-score [16] | z-score [17] | z-score [18] | z-score [19] | z-score [20]
O=C(NCC(F)(F)F)[C@@H]1c2ccccc2C(=O)N(CC23CC4CC(CC(C4)C2)C3)[C@H]1c1ccc(CO)cc1 | 1.17 (inactive) | 0.0585 | 0.75 (inactive) | -0.399 (inactive) | -0.2 (inactive) | -0.264 (inactive) | 3.83 | 0.49 (inactive) | -0.0154 (inactive) | 0.19 | 1.5 | 1.27 | 2.14 | -0.347 | 0.777 | 1.08 | -0.154 (inactive) | 0.417 | -0.457 | 0.637 (inactive)
CC(=O)NCCCC[C@@H]1NC(=O)[C@H]2C[C@@H](C(=O)NCCCCCC[N+](C)(C)C)[C@@H](c3ccc(O)cc3)N2C1=O | 0.371 (inactive) | 0.0262 | 1.94 (inactive) | 0.369 (inactive) | 0.469 (inactive) | 0.0802 (inactive) | -0.054 | 0.834 (inactive) | 0.288 (inactive) | -0.454 | -0.74 | 0.234 | -1.22 | -0.0244 | 0.512 | -0.896 | 0.217 (inactive) | 0.0883 | -0.251 | 0.615 (inactive)
COCCOC(=O)N1C(=O)[C@@]2(c3ccccc31)[C@H](C(N)=O)[C@H]1C(=O)O[C@H](c3ccccc3)[C@H](c3ccccc3)N1[C@@H]2c1ccc(OCCO)cc1 | 1.15 (inactive) | 0.196 | 3.76 (inactive) | 0.527 (inactive) | -0.535 (inactive) | 0.436 (inactive) | -0.211 | -0.555 (inactive) | 1.1 (inactive) | 0.00857 | -0.429 | 0.452 | -0.363 | -0.198 | 0.711 | -0.914 | 0.055 (inactive) | -0.112 | -0.523 | 0.574 (inactive)
CC(C)C[C@@H]1NC(=O)[C@H]2C[C@@H](C(=O)NCCCCCNC(=O)CS)[C@@H](c3ccc(O)cc3)N2C1=O | 0.213 (inactive) | -0.549 | 3.25 (inactive) | 0.945 (inactive) | 0.256 (inactive) | 0.277 (inactive) | -0.277 | 1 (inactive) | -0.828 (inactive) | 0.918 | -0.286 | 0.709 | -0.724 | -1.04 | -1.36 | -0.686 | -0.372 (inactive) | -0.113 | -0.611 | -0.858 (inactive)
CCCCC(=C=CC[C@H](O)c1ccc(OCCO)cc1)C[C@H](O)c1ccccn1 | 0.558 (inactive) | -0.0536 | 15.4 (active) | 2.3 (inactive) | 1.11 (inactive) | 1.07 (inactive) | 0.433 | 1.26 (inactive) | 0.364 (inactive) | -1.34 | 1.47 | -0.398 | 0.701 | -0.556 | -0.585 | -0.0776 | -0.794 (inactive) | -0.485 | -0.603 | 1.07 (inactive)
C=C(CCCC)C(=O)CC[C@H](OC(C)=O)c1ccccc1OCCO | 0.0371 (inactive) | 0.149 | 5.66 (inactive) | -0.686 (inactive) | 2.15 (inactive) | -1.83 (inactive) | 1.68 | -1.56 (inactive) | -0.397 (inactive) | -2.19 | -0.655 | 1.66 | -0.713 | -3.29 | -2.91 | 0.103 | 0.98 (inactive) | -0.706 | 0.346 | -1.24 (inactive)
COc1ccc(C(O)C2C=CC3C(=O)N(C)C(=O)C3N2Nc2ccc([N+](=O)[O-])cc2[N+](=O)[O-])cc1OCc1ccccc1 (stereo not given) | -1.07 (inactive) | 0.703 | -0.686 (inactive) | 0.958 (inactive) | 0.0971 (inactive) | 0.975 (inactive) | -1.21 | 0.0939 (inactive) | 0.703 (inactive) | 2.34 | -0.65 | -0.861 | 0.166 | 0.106 | -0.499 | -0.475 | -0.74 (inactive) | 0.0687 | -0.371 | -0.682 (inactive)
COC(=O)[C@@]1(Cc2ccc(F)cc2)[C@H]2c3cc(C(=O)N(C)C)n(CCN4CCOCC4)c3C[C@H]2CN1C(=O)c1ccccc1 | -1.43 (inactive) | 0.865 | -0.64 (inactive) | -0.738 (inactive) | 0.922 (inactive) | -1.9 (inactive) | 0.537 | 0.482 (inactive) | 0.523 (inactive) | -0.757 | -1.27 | 0.234 | -0.796 | -1.05 | -0.995 | -0.738 | -0.318 (inactive) | -0.245 | -0.28 | 0.389 (inactive)
C=CCC(OC(C)=O)[C@@H]1[C@@H](N(Cc2cccc3ccccc23)C(=O)c2cccc3ccccc23)c2cc(OCCCO)ccc2N1C(=O)Cc1ccc2ccccc2c1 (stereo not given in full) | -0.341 (inactive) | 0.211 | 0.704 (inactive) | 0.0473 (inactive) | 1.02 (inactive) | 0.334 (inactive) | 0.326 | -1.93 (inactive) | -0.859 (inactive) | -2.79 | -0.612 | -0.151 | -0.663 | 0.0031 | -1.9 | 2.09 | -0.0423 (inactive) | 0.00587 | -0.00493 | -0.0737 (inactive)
